Compound activity (PubChem)
Shown are actives, neighbours in structure and some others; about 7.3% of the full set was active somewhere.
NPC1 prom act: qHTS Assay for NPC1 Promoter Activators | Huh7 NPC1 promoter luciferase reporter, 24 h | Potency, µM (top dose mostly 9.22 µM), for the others: at the top dose activation, usual class: activators | 320,000 compounds, 2.4% hits | AID 485313, 2010; note: % of control where 0% means no effect; nearly all actives have a fitted effect of over 60% in size
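Readout is luciferase luminescence, reflecting NPC1 promoter activation in stably transfected Huh7 cells after 24 h compound exposure at 37 °C in reduced-serum medium with 10% FBS.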
SMN2 splice up: qHTS Assay for Enhancers of SMN2 Splice Variant Expression; HEK293 SMN2-luciferase splicing reporter, luminescence, 30-36 h; 210,000 compounds, 2.8% hits; Potency, µM (top dose mostly 46.1 µM), inactives show at the highest dose activity change, positive = activation, hits mostly activators; AID 1458, 2008; note: % of control where 0% means no effect; nearly all actives have a fitted effect of over 55% in size
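HEK293 cells carry an SMN2 minigene-luciferase reporter in which exon 7 inclusion puts luciferase in frame. Cells were seeded at 2000 cells/well, attached for 10-12 hours, then exposed to compounds for 30-36 hours at 37C before ONE-Glo luminescence.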
ELG1 genotox: qHTS screen for small molecules that induce genotoxicity in human embryonic kidney (HEK293T) cells expressing luciferase-tagged ELG1; HEK293T ELG1-luciferase reporter, luminescence, 16 h; Potency, µM (top dose mostly 46 µM), without a hit: top-dose activity change, positive = activation, hits mostly activators; 330,000 compounds, 1.3% hits; AID 504466, 2011; note: % of control where 0% means no effect; nearly all actives have a fitted effect of over 60% in size
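Genotoxic stress is detected as increased luminescence from luciferase-tagged ELG1 in HEK293T cells, measured with ONE-Glo after a 16 hr treatment at 37 °C.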
FLuc counter: qHTS profiling assay for firefly luciferase inhibitor/activator using purifed enzyme and Km concentrations of substrates (counterscreen for miR-21 project). Luciferin 4-monooxygenase (Photinus pyralis), P08659. purified FLuc, Km substrates, luminescence inhibition. Potency, µM (highest dose often 57.5 µM), for the others: top-dose activity change, negative = inhibition, hits mostly inhibitors. 360,000 compounds, 6.9% hits;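 note: plate controls were vehicle for no effect and reference inhibitor for full effect; nearly all actives have a fitted effect of over 55% in size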
Target sequence (P08659 whole entry, looked up): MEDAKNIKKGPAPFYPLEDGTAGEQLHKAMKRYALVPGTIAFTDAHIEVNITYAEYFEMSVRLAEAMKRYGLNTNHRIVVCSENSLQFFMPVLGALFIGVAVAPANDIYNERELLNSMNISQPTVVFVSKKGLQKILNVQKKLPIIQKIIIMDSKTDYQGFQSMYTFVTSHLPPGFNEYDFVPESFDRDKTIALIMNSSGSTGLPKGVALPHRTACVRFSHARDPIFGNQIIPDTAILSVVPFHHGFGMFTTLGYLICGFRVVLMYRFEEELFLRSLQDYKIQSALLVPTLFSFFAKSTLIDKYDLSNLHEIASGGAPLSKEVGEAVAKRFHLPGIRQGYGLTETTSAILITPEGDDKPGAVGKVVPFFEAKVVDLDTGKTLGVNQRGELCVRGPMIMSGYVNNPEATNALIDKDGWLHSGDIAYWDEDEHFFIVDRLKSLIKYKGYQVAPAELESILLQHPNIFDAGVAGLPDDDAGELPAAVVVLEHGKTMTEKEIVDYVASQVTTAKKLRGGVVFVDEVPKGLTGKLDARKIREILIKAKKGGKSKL
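Biochemical qHTS of compounds, final roughly 60 µM downward over six points, against 10 nM purified firefly luciferase using Km concentrations of substrates (10 uM D-luciferin, 10 uM ATP) in Tris acetate pH 7.5 buffer; luminescence output.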
p53 reactivator: qHTS assay for re-activators of p53 using a Luc reporter; H1299 p53-A138V BP100-luciferase reporter, luminescence, 24 h; Potency, µM (highest dose often 92.2 µM), inactives show at the top dose activity change, positive = activation, actives largely listed as activators; 320,000 compounds, 0.063% hits; note: % of control where 0% means no effect; nearly all actives have a fitted effect of over 45% in size
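p53-null H1299 cells stably carrying temperature-sensitive p53-A138V and a BP100-luciferase reporter were pinned with compounds (4-point, 1:5 series) and held 24 hrs at 37 deg C. Luminescence was read 10 min after detection reagent.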
Rab9 prom act: qHTS Assay for Rab9 Promoter Activators | Huh7 Rab9 promoter-luciferase reporter, luminescence, 24 h | Potency, µM (series often up to 9.22 µM), for inactives: top-dose activation, negative = inhibition, most hits filed as activators | 320,000 compounds, 2.8% hits; note: % of control where 0% means no effect; nearly all actives have a fitted effect of over 60% in size
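Huh7 cells stably carrying a Rab9 promoter-luciferase reporter, 1500 cells per well in OP-MEM I with 10% FBS, treated with compound 24 hours at 37C. Luciferase activity read by luminescence after 10 minutes with Amplite reagent.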
* hit, by the source's call; ? = inconclusive; nt = no result given; [ ] = another dose, or the depositor's remark. Calls come from the whole dose curve; as a rule, active = well fitted curve in the direction sought with a large enough effect; inconclusive = small, poorly fitted or top-dose-only effect, or another doubt; inactive = no such curve, though single readings can be large; an effect the other way counts as inactive or inconclusive. Potency is the fitted concentration of half-maximal effect.

SMILES | NPC1 prom act | SMN2 splice up | ELG1 genotox | FLuc counter | p53 reactivator | Rab9 prom act
S=C(c1ccc(-c2ccc(Cl)cc2Cl)o1)N1CCCC1 | ? | nt | 10% | 11µM* | 10% | ?
COc1ccc(C(=O)NC23CC4CC(CC(C4)C2)C3)cc1 | 2% | nt | 4% | 7.6µM* | 2% | 18%
N/C(=N\OC(=O)c1cccnc1)c1ccc(Cl)cc1Cl | 12% | 13% | ? | ? | 8% | ?
Cc1ccc([N+](=O)[O-])cc1NC(=O)CCCOc1ccccc1 | -9% | -2% | -2% | 4% | 2% | -8%
COC(=O)Cc1ccc(NC(=O)c2ccccc2Br)cc1 | 12% | 5% | 10% | 17µM* | 0% | 2%
Cc1ccc(/C=C/c2nc3ccccc3s2)s1 | 15% | -18% | 0.52µM* | 0.3µM* | 30% | ?
CCCCOc1ccc(C2=NNC(=O)CC2)cc1 | 12% | -7%[1.84 µM] | ? | ? | 6% | 14%
O=C(CCC1CCCN(C(=O)c2ccco2)C1)NCc1ccccc1F (configuration not stated) | -10% | nt | 4% | -3% | 3% | 1%
O=C(CN1C(=O)S/C(=C\C=C\c2ccccc2)C1=O)NC1CCS(=O)(=O)C1 (configuration not stated) | 2.5µM* | nt | 7%[9.26 µM] | 5.4µM* | ? | 2.8µM*
O=C(c1ccc(CSc2nc3ccncc3[nH]2)cc1)N1CCN(c2cccc(Cl)c2)CC1 | -18% | -70% | -4% | -1% | -11% | -23%
CCS(=O)(=O)N1CCN(c2cnn(-c3ccccc3)c(=O)c2Cl)CC1 | 11% | 11% | 3% | -1% | 13% | -8%
CCN(CC)c1ccc(NC(=S)NC(=O)c2ccco2)cc1 | ? | 7.9µM* | ? | 15µM* | 6% | 1.6µM*
CCOC(=O)C1CCN(C(c2ccccc2OC)c2c(O)cc(C)n(CCOC)c2=O)CC1 (configuration not stated) | nt | nt | nt | 2% | nt | nt
COc1ccc(C(=O)Nc2nc3ccccc3s2)cc1 | 0.63µM* | nt | -5% | 0.24µM* | -14% | 0.28µM*
COC(=O)Cn1c(=O)cnc2ccccc21 | -1% | -7% | 0% | 0% | 1% | -4%
N#C/C(=C\c1ccccc1)C(=O)Nc1ccccn1 | 0% | nt | 0% | 15µM* | 2% | 5%
COc1ccc(C(=O)/C=C/Nc2cc(C)on2)cc1 | 2.2µM* | 25% | 6.5µM* | 6µM* | ? | 2.5µM*
Cc1ccc(S(=O)(=O)N2CCC(C(=O)N3CCC3)CC2)cc1 | 2.2µM* | nt | 18% | 9.5µM* | ? | 3.2µM*
O=C(O)c1cccc(NC(=S)N/N=C/c2cccnc2)c1 | ? | 16% | ? | 11µM* | -6% | ?
O=C(Cn1c(=O)n(Cc2ccc3c(c2)OCO3)c(=O)c2ccc(C(=O)NC3CCCCC3)cc21)Nc1ccccc1F | nt | -5% | nt | 0% | nt | nt
COc1ccc(NC(=O)C(=S)NC2CCCCC2)cc1 | 1.6µM* | 13µM* | 8.2µM* | 5.4µM* | ? | 2.8µM*
Oc1ccc(COC2CCCC2)c2cccnc12 | -29% | nt | nt | 2% | nt | -17%
Cc1cc(-c2csc(Nc3ccccn3)n2)ccc1F | 1.4µM* | nt | ? | 1.7µM* | nt | 1.6µM*
Cc1ccc(NC(=O)N2CCc3ccccc32)cc1 | 0.71µM* | 1.3µM* | ? | 0.54µM* | nt | 0.63µM*
CCOC(=O)c1ccc(N=c2scc(C)n2CC)cc1 | ? | 25µM* | ? | 11µM* | -2% | 2µM*
CCCC(=O)c1ccc(N2CCN(S(=O)(=O)c3ccccc3)CC2)c(F)c1 | -11% | -7% | -11% | 1% | 6% | -3%
CCN(CC)C(=S)Nc1ccc(Cl)c(Cl)c1 | -5% | -33% | -1% | -2% | -2% | -4%
CC(C)c1ccc(N2C=Nc3ccc(C(C)C)cc3C2)cc1 | 6% | nt | ? | ? | 5% | 11%
CCn1nccc1C(=O)Nc1nccs1 | -1% | -2% | -2% | 9% | 0% | -7%
Cc1ccc(NC(=O)CCC(=O)c2ccc(F)cc2)cc1Cl | 4% | 8% | -1% | 1% | -1% | 1%
